Compounds with a hit are over-represented: about 1.9% of the library has one in this group of screens.
H9c2 protect = modulators protecting cardiomyocytes from myocardial damage. H9c2 cardiomyocytes, H2O2 injury protection, ATPLite, 2 h. protection from H2O2 cell death, % at 20 µM. hit rate 0.63% among 360,000;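 active = compounds giving at least 50% protection of heart cells from peroxide-induced death in the single-dose screen, raw or plate-pattern-corrected value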
PP5 inh = PP5 (human) phosphatase inhibition. P53041. purified PP5c, OMFP substrate fluorescence. inhibition, % at 6.7 µM. hit rate 0.18% among 320,000;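 active = inhibition above the campaign's mean inhibition across all tested compounds plus 3 SD, cut at about 9.5% in these data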
Target sequence (P53041 whole entry, looked up): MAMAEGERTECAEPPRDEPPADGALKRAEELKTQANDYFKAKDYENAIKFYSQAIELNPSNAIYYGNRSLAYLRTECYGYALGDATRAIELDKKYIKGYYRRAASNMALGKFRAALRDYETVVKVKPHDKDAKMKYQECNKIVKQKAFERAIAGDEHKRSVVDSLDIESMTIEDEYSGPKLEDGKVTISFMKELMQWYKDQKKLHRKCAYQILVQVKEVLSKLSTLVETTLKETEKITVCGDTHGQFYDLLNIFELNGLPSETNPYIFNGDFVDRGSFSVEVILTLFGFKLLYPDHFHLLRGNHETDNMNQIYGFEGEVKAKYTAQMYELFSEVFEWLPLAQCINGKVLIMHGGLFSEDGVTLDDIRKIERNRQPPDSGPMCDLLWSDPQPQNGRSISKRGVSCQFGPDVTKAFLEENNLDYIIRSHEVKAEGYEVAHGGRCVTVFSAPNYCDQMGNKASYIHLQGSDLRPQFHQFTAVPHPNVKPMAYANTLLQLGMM
ATG4B inhibitor = ATG4B (human) cysteine protease inhibition; ATG4B cleavage of LC3-PLA2, NBD-HPC fluorescence, 1 h; inhibition, % at 8.33 µM; hit rate 0.51% among 340,000; AID 504462; in the data active = inhibition above about 40%
PP1 counter = counter-screen for PP5 inhibitors: inhibitors of human PP1-alpha; P62136; purified PP1alpha, OMFP fluorescence; inhibition, % at 6.7 µM; hit rate 0.9% among 320,000;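 active = inhibition above the mean inhibition of all tested compounds plus 3 SD, computed separately for each screening campaign, cut at about 15% in these data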
PP1 confirm = human PP1 phosphatase inhibition, confirmation; shares compounds with PP1 counter; purified PP1alpha, OMFP substrate fluorescence; inhibition, % at 6.7 µM; hit rate 52% among 1,900;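 active = mean PP1 inhibition above a set limit taken from the earlier primary screen, cut at about 15% in these data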
PP5 inh counter = PP5 phosphatase inhibition, counter-screen for PP1 inhibitors; shares compounds with PP1 counter; purified PP5c, OMFP fluorescence; inhibition, % at 6.7 µM; hit rate 4% among 1,900; AID 2360;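 active = mean PP5 inhibition over triplicate wells above about 9.5% taken from the earlier PP1 screen, limit read from the data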
Of the large screens only hits and unclear results are named; the others gave an inactive call (follow-up assays come after a bar, where shown).

Cc1cccc(N2C(=O)C(O)=C(C(=O)c3cccs3)C2c2ccc(F)cc2)n1 (centres undefined)	none
O=C(CNC(=O)N1CC(=O)Nc2ccccc21)Nc1cc(Cl)ccc1Cl	none
Cc1ccc(-n2c(=O)cc(NCc3cccnc3)[nH]c2=O)cc1	PP1 counter 25 | PP1 confirm inactive | PP5 inh counter inactive
CCOc1ccccc1NC(=O)C1C2C=CC(C2)C1C(=O)O (centres undefined)	none
CCc1ccc(NC(=O)C2C3CCC(O3)C2C(=O)O)cc1 (centres undefined)	PP5 inh 80, PP1 counter 74 | PP1 confirm 18 | PP5 inh counter 38
Cc1cccc(N2C(=O)C(O)=C(C(=O)c3cccs3)C2c2ccc(C(C)C)cc2)n1 (centres undefined)	PP1 counter 23 | PP1 confirm 19 | PP5 inh counter inactive
COc1ccc(OC)c(NC(=O)C2C3CCC(O3)C2C(=O)O)c1 (centres undefined)	PP5 inh 69, PP1 counter 64 (no result: H9c2 protect, ATG4B inhibitor) | PP1 confirm 22 | PP5 inh counter 27
CNS(=O)(=O)c1cccc(C(=O)OCC(=O)c2ccc3[nH]c(=O)[nH]c3c2)c1	none (no result: PP5 inh, PP1 counter)
CC(=O)c1cccc(S(=O)(=O)N2CCCC(c3nc4c(nnn4Cc4ccc(C)cc4)c(=O)[nH]3)C2)c1 (centres undefined)	none
C=CCN1CCN(C(=O)c2ccc3c(c2)OCO3)CC1	none
O=C(Nc1nc2cc3c(cc2s1)OCCO3)c1ccc([N+](=O)[O-])o1	none
Oc1cccc2cc3cccc(O)c3c(O)c12	PP1 counter 35 | PP1 confirm 24 | PP5 inh counter inactive
O=C(CCC(=O)Nc1cccc(Cl)c1)N/N=C/c1cc([N+](=O)[O-])ccc1O	none
COc1cccc(/C=N/NC(=O)c2ccc(-c3ccccc3)cc2)c1O	PP1 counter 22 | PP1 confirm 25 | PP5 inh counter inactive
c1ccc(-c2ccc(C3=Nn4c(nnc4-c4cc(-c5ccccc5)n[nH]4)SC3)cc2)cc1	PP1 counter 30 | PP1 confirm 33 | PP5 inh counter inactive
CCCCOc1ccc(C2C(C(=O)c3ccc(C)o3)=C(O)C(=O)N2CC2CCCO2)cc1 (centres undefined)	PP1 counter 20 | PP1 confirm 27 | PP5 inh counter inactive
CCc1nnc2n1N=C(c1ccc(-c3cc(Cl)ccc3Cl)o1)CS2	PP1 counter 23 | PP1 confirm inactive | PP5 inh counter inactive
CN(C(=O)c1cccc(NC(=O)Cc2ccc(NC(=O)C3CCCN(C(=O)C4CC4)C3)cc2)c1)C1CCC1 (centres undefined)	none (no result: PP5 inh, PP1 counter)
O=c1[nH]c(C2CCN(S(=O)(=O)c3ccc(C(F)(F)F)cc3)CC2)nc2c1nnn2Cc1ccc(F)cc1	PP1 counter 19 | PP1 confirm inactive | PP5 inh counter inactive
Cc1ccc(-c2n[nH]c(=S)c3ccccc23)cc1S(=O)(=O)NCC1CCCO1 (centres undefined)	none
CC1=C(C(=O)Nc2ccccc2)C(c2ccco2)C(C#N)=C(SCC(=O)OC(C)C)N1 (centres undefined)	none
COc1ccc(NC(=O)C(Cc2cc(C)cc(C)c2)C(C)C(=O)O)cc1 (centres undefined)	none
Cc1ccccc1NC(=O)COC(=O)/C=C/c1cn(-c2ccccc2)nc1-c1cccnc1	PP1 counter 32 | PP1 confirm 32 | PP5 inh counter inactive
O=C(Nc1ccccc1C(=O)O)c1cccc(S(=O)(=O)Nc2ccc(Br)cc2)c1	PP1 counter 18 | PP1 confirm inactive | PP5 inh counter inactive
Oc1c(CN2CCc3ccccc3C2)cc(Cl)c2cccnc12	PP1 counter 31 | PP1 confirm 40 | PP5 inh counter inactive
Cc1ccc([C@H]2C[C@@H](n3cc(-c4ccc(F)cc4)nn3)[C@H](O)CN2C(=O)C2CCCCC2)cc1	none (no result: PP5 inh, ATG4B inhibitor, PP1 counter)
O=C(Nc1nc(-c2ccccn2)cs1)C1COc2ccccc2O1 (centres undefined)	PP1 counter 29 | PP1 confirm 41 | PP5 inh counter inactive
O=C(O)c1ccc(NC(=O)C2C3CCC(O3)C2C(=O)O)cc1 (centres undefined)	PP5 inh 79, PP1 counter 75 | PP1 confirm 31 | PP5 inh counter 37
CCOc1ccccc1NC(=O)C1C2CCC(O2)C1C(=O)O (centres undefined)	PP5 inh 77, PP1 counter 77 | PP1 confirm 16 | PP5 inh counter 31
CCN(C(=O)COC(=O)CCCOc1ccccc1)c1c(N)n(Cc2ccccc2)c(=O)[nH]c1=O	none
COc1ccc(/C=C2\SC(=Nc3ccccc3Cl)NC2=O)c(OC)c1	none (no result: PP5 inh, ATG4B inhibitor, PP1 counter)

Screens: PubChem BioAssay, several laboratories
